Our source for the binding signal values is article PMC7862700, “An all-to-all approach to the identification of sequence-specific readers for epigenetic DNA modifications on cytosine”.

What all share (assay): DAPPL (digital affinity profiling via proximity ligation, sequencing); 10 mM Tris-HCl pH 7.5, 50 mM NaCl, 1 mM DTT, 4% glycerol, room temperature, 30 min; GST-TFs on glutathione beads, 16-mer random dsDNA library, 0.1% formaldehyde crosslink after washing; high values mean tight binding
Conditions in all cases: protein: recombinant; tags: N-terminal GST; dsDNA, one strand shown

Experiment [1] concerns the target T1, FLI1 (Homo sapiens, UniProt Q01543 1-452).
T1 sequence: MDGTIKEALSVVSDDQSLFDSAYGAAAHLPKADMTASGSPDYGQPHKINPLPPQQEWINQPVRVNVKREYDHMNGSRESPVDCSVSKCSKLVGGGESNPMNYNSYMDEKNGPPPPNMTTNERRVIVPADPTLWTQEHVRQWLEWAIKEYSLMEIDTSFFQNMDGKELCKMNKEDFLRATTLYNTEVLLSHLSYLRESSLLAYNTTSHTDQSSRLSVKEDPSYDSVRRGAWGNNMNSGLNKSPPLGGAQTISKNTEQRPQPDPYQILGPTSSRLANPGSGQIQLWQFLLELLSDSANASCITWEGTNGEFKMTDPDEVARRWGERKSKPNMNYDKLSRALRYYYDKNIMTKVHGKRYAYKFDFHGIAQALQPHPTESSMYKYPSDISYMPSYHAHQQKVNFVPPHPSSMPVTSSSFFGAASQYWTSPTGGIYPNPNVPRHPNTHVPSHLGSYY
The essentials:
(§1)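 Pools were built from human transcription factors expressed in yeast as GST fusions, captured on glutathione beads and DNA-barcoded, along with a tag-only sample. Incubation with 200 nmole of a 16-mer random double-stranded DNA library lasted 30 min at room temperature in Tris/NaCl/DTT/glycerol buffer, and was followed by washing, 0.1% formaldehyde crosslinking, proximity ligation, PCR amplification and Illumina NextSeq500 sequencing. Binding signal is the quotient of each hexamer's read frequency for a factor and its frequency for the tag-only sample.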

Experiment [2] concerns the target T2, ELK1 (Homo sapiens, UniProt P19419 1-428).
T2 sequence: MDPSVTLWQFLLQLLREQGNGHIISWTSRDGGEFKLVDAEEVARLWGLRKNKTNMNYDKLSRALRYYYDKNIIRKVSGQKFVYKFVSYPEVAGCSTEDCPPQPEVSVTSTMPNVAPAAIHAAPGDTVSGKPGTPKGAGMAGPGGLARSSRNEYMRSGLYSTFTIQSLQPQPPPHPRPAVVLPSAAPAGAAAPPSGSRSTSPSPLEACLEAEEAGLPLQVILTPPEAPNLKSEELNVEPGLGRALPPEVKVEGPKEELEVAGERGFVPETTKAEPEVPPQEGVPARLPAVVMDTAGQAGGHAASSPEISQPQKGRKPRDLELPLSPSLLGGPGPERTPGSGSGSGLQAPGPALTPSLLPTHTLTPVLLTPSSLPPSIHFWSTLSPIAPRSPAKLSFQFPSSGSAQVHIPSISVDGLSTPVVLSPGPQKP
The essentials:
as §1

The target in experiment [3] is T3, ERG (Homo sapiens, UniProt P11308 1-479).
T3 sequence: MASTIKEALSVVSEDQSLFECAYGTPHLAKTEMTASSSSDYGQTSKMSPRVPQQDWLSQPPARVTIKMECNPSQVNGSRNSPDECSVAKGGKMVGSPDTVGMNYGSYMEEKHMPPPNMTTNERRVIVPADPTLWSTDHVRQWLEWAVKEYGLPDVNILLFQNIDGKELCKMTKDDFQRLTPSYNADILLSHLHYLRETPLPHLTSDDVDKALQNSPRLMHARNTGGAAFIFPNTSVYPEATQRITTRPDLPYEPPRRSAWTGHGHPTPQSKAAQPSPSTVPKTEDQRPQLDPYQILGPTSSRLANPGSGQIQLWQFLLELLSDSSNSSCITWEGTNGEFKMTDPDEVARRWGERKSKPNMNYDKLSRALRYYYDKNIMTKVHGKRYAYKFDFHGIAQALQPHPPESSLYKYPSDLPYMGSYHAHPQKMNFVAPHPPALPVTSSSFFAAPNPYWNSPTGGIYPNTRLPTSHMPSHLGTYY
The gist of the method:
as §1

The target of experiment [4] is T4, EHF (Homo sapiens, UniProt Q9NZC4 1-300).
T4 sequence: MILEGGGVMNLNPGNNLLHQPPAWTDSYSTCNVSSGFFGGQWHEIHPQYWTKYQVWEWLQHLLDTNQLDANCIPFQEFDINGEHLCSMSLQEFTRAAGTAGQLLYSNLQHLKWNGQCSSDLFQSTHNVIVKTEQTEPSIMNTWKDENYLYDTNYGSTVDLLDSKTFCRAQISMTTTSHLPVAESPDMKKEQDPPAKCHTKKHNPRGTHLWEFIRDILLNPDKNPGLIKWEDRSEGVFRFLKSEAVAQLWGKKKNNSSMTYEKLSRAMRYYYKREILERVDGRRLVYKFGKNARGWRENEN
The gist of the method: as §1

Experiment [5] has as its target SPI1 (Homo sapiens, UniProt P17947 1-270). The essentials:
as §1

The target of experiment [6] is SPIB (Homo sapiens, UniProt Q01892 1-262). The gist of the method: as §1
SPIB, sequence (Q01892 whole entry): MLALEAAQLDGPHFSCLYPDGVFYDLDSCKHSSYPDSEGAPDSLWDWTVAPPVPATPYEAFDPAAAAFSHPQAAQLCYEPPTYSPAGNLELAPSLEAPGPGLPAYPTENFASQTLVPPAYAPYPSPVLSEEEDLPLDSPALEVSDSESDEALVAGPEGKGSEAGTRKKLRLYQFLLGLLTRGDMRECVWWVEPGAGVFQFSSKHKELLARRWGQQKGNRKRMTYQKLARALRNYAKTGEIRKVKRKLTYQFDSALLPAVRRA
Experiment [7] has as its target T5, ELK3 (Homo sapiens, UniProt P41970 1-407).
T5 sequence: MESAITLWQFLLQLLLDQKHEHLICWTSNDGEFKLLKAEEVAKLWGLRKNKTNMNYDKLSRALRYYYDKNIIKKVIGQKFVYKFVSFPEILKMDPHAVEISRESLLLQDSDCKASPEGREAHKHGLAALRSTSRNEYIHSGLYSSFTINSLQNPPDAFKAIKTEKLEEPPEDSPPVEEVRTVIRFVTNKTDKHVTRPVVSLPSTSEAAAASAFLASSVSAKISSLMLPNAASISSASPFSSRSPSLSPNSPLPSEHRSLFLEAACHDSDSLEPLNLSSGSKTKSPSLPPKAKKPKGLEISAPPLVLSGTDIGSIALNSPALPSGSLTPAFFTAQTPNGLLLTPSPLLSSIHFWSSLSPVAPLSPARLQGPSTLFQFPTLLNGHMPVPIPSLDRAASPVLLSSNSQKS
The gist of the method:
as §1

In experiment [8] the target is T6, FEV (Homo sapiens, UniProt Q99581 1-238).
T6 sequence: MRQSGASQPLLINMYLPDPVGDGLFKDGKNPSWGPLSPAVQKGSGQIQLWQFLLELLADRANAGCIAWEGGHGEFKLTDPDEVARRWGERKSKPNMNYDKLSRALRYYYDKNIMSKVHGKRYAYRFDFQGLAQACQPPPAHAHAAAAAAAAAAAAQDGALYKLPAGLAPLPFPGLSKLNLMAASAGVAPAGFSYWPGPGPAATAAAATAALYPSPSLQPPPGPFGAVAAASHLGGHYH
The gist of the method: as §1

Experiment [9] deals with ETV5 (Homo sapiens, UniProt P41161 1-510). The gist of the method:
as §1

For experiment [10], the target named is T7, SPIC (Homo sapiens, UniProt Q8N5J4 1-248).
T7 sequence: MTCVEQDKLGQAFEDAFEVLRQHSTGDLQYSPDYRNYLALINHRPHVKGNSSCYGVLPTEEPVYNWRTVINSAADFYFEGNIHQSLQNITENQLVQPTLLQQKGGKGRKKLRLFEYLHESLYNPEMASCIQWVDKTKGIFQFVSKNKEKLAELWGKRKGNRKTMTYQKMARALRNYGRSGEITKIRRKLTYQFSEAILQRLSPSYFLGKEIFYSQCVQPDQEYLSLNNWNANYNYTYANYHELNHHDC
The essentials: as §1

For experiment [11], the target named is ETV1 (Homo sapiens, UniProt P50549 1-477). The gist of the method:
as §1

In experiment [12] the target is T8, ETV3L (Homo sapiens, UniProt Q6ZN32 1-361).
T8 sequence: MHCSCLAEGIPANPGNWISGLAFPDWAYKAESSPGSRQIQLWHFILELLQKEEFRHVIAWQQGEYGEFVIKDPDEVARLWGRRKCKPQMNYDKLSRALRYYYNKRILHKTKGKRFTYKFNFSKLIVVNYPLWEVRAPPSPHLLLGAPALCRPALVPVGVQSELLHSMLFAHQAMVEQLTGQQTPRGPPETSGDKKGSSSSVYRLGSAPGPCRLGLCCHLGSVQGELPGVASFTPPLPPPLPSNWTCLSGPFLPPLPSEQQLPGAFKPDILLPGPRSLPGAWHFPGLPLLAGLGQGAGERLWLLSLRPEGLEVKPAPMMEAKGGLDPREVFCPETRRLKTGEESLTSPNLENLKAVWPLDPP
The essentials:
as §1

The target in experiment [13] is T9, ETS2 (Homo sapiens, UniProt P15036 1-469).
T9 sequence: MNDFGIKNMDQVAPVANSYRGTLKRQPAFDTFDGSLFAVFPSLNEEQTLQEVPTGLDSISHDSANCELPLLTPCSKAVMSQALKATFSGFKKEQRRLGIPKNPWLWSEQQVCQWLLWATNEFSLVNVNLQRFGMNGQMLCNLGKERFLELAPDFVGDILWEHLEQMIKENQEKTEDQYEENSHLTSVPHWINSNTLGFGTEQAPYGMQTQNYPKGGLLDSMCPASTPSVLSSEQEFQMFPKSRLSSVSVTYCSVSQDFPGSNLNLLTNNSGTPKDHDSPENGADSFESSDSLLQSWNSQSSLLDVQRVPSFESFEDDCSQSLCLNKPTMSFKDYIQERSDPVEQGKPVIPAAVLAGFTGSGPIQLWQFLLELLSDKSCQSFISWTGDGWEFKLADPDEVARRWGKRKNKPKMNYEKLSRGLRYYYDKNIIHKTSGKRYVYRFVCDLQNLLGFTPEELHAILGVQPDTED
The gist of the method:
as §1

The target of experiment [14] is T10, ELF5 (Homo sapiens, UniProt Q9UKW6-2 1-255).
T10 sequence: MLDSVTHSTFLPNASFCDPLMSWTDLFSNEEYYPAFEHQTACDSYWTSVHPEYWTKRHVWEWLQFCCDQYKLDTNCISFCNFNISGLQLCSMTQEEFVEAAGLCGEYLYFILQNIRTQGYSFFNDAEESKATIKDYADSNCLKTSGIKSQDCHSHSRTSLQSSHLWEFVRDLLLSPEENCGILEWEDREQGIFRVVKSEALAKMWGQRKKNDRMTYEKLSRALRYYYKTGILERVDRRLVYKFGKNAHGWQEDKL
The essentials: as §1

In experiment [15] the target is T11, ETV3 (Homo sapiens, UniProt P41162-2 1-143).
T11 sequence: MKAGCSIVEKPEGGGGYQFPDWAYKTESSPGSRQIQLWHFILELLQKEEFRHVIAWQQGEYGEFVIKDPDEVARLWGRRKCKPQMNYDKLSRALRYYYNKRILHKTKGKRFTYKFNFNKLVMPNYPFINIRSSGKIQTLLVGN
The gist of the method: as §1

Experiment [16] concerns the target ETV6 (Homo sapiens, UniProt P41212 1-452). The essentials: as §1

ETV1, sequence (P50549 whole entry): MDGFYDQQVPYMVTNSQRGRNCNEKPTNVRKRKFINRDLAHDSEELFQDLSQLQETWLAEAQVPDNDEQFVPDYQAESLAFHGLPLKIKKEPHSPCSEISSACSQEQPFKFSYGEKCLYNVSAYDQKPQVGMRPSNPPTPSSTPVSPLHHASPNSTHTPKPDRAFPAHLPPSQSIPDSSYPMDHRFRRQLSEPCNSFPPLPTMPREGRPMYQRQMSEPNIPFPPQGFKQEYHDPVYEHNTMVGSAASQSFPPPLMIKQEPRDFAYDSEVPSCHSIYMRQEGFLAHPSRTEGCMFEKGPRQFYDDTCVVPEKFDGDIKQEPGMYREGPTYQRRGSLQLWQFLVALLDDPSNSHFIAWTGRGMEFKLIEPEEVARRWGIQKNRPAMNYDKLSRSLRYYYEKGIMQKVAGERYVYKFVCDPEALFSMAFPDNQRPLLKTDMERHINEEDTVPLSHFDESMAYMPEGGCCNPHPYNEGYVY
ETV5, sequence (P41161 whole entry): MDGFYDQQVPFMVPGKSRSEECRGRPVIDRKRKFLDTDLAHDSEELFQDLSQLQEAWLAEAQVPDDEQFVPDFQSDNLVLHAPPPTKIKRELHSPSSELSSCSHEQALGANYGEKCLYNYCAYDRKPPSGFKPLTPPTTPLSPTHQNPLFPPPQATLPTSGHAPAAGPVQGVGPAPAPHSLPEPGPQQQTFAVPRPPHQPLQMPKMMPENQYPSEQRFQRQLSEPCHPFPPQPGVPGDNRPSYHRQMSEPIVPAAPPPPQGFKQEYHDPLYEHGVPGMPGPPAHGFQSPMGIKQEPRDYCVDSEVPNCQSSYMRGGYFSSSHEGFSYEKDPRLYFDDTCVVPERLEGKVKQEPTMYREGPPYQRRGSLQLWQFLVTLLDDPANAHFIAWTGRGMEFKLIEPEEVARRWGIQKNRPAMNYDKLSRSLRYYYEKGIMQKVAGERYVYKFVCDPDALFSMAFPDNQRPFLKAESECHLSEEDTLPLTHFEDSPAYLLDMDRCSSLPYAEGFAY
ETV6, sequence (P41212 whole entry): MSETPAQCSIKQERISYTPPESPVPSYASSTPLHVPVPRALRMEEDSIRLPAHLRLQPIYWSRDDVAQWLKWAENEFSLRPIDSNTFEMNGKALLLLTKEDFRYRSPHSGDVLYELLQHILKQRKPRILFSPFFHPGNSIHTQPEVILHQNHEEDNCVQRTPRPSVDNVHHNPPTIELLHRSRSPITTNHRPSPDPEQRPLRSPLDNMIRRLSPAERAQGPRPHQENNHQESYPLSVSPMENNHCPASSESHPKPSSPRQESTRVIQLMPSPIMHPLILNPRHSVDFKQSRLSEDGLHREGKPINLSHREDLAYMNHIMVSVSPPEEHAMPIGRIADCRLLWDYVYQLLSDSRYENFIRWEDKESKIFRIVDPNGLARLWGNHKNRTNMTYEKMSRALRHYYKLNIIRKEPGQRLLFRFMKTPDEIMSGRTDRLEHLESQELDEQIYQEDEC

AACGGA: the binding signal in experiment [1] is 1.05 fold enrichment (6-mer frequency, TF over GST control); in experiment [2], 1.08 fold enrichment (6-mer frequency, TF over GST control); in experiment [3] it was 1.18 fold enrichment (6-mer frequency, TF over GST control); in experiment [4] it was 1.13 fold enrichment (6-mer frequency, TF over GST control); in experiment [5] it was 1.15 fold enrichment (6-mer frequency, TF over GST control); in experiment [6], 1.07 fold enrichment (6-mer frequency, TF over GST control). For the same sequence, the binding signal in [7] is 1.13 fold enrichment (6-mer frequency, TF over GST control); in experiment [8] it was 1.35 fold enrichment (6-mer frequency, TF over GST control); in [9] it was 1.1 fold enrichment (6-mer frequency, TF over GST control); in experiment [10], 1.04 fold enrichment (6-mer frequency, TF over GST control); in experiment [11], 1.11 fold enrichment (6-mer frequency, TF over GST control); in experiment [12], 1.01 fold enrichment (6-mer frequency, TF over GST control). In addition, the binding signal in experiment [13] is 1.15 fold enrichment (6-mer frequency, TF over GST control); in [14], 1.11 fold enrichment (6-mer frequency, TF over GST control); in experiment [15], 1.08 fold enrichment (6-mer frequency, TF over GST control); in experiment [16], 1.2 fold enrichment (6-mer frequency, TF over GST control).
